Measured values from PubChem BioAssay (NCATS).
Inconclusive results are not listed. Values without a mark were called inactive. Calls of active or inactive are those of the source. Calls follow the shape of the dose curve; as a rule, active = well fitted cell-killing curve with a large enough effect; inconclusive = small, poorly fitted or top-dose-only effect, or effect the other way; inactive = no such curve, though single readings can be large or run the other way.

assay: Quantitative High-Throughput drug screen in 47 multiple myeloma cell lines against the NCATS MIPE library collection: ARP1_JJKsccF8 cell viability assay (AID 1918928; also: nearly all actives have a fitted effect of over 40% in size); conditions: ARP1 myeloma cells viability, CellTiter-Glo ATP, 48 h; series mostly up to 45.8 µM; viability: at the top concentration
Text: PI: Beverly A. Mock Ph.D.
Laboratory of Cancer Biology and Genetics,
Center for Cancer Research, National Cancer Institute,
National Institute of Health, Bethesda, Maryland
Drug resistance and disease progression are common in multiple myeloma (MM) patients, underscoring the need for new therapeutic combinations. […] We hypothesized that effective combinations would reduce MYC expression and enhance p16 activity. […] These preclinical data identify potentially useful drug combinations for evaluation in drug-resistant MM and reveal potential mechanisms of combined drug sensitivity.
Described herein is the primary MIPE qHTS used to cherrypick compounds. Validated compounds were then further tested for potential synergistic activiy.
[1] Peat TJ, Gaikwad SM, Dubois W, Gyabaah-Kessie N, Zhang S, Gorjifard S, Phyo Z, Andres M, Hughitt VK, Simpson RM, Miller MA, Girvin AT, Taylor A, Williams D, D'Antonio N, Zhang Y, Rajagopalan A, Flietner E, Wilson K, Zhang X, Shinn P, Klumpp-Thomas C, McKnight C, Itkin Z, Chen L, Kazandijian D, Zhang J, Michalowski AM, Simmons JK, Keats J, Thomas CJ, Mock BA. Drug combinations identified by high-throughput screening promote cell cycle transition and upregulate Smad pathways in myeloma. Cancer Lett. 2023 Aug 1;568:216284. doi: 10.1016/j.canlet.2023.216284. Epub 2023 Jun 24. PMID: 37356470; PMCID: PMC10408729.
SEQUENCE No. (e.g., 1, 2, 3, etc.); […] (e.g., Cells, Incubation, Reagent, etc.); VALUE and DESCRIPTION.
1; Cells; 5 uL; white, solid bottom 1536-well Greiner assay plate.
2; Compounds; 23 nL; Kalypsis pin tool (Wako USA) equipped with a 1536-well pin head to transfer to the assay plates.
3; Incubation; 48 hours; 37C incubation.
4; Reagent;5uL; CellTiter Glo (Promega).
5; Detector; 425V; Luminescence; Viewlux PerkinElmer.
NOTES (numbers refer to Sequence numbers above)
1. The cell-based screening methods employed in this study were like those previously published. Briefly, the corresponding myeloma cell lines were screened in 1,536-well plates with 500 cells, 5-uL per well for inhibition of cell viability (assessed by measuring ATP levels with CellTiterGlo).
2. NCATS MIPE 4.0 library of approved and investigational drugs were added using the Kalypsis pin tool. Wells treated with DMSO only for 100% viability and media only cells for 0% viability were used as controls.
3. The assay plates were covered and incubated for 48 hours in a 37C, 5% CO2 incubator with controlled humidity.
4. After 48 hours, CellTilter-GloTM luminescent substrate mix (Promega) reagent was added to the assay plate and plates we incubated for 5 min at room temperature.
5. Signal was measured as median relative luminescence units on a ViewLux (PerkinElmer) multiplate reader.
[1] Heske CM, Davis MI, Baumgart JT, Wilson K, Gormally MV, Chen L, Zhang X, Ceribelli M, Duveau DY, Guha R, Ferrer M, Arnaldez FI, Ji J, Tran HL, Zhang Y, Mendoza A, Helman LJ, Thomas CJ. Matrix Screen Identifies Synergistic Combination of PARP Inhibitors and Nicotinamide Phosphoribosyltransferase (NAMPT) Inhibitors in Ewing Sarcoma. Clin Cancer Res. 2017 Dec 1;23(23):7301-7311. doi: 10.1158/1078-0432.CCR-17-1121. Epub 2017 Sep 12. PMID: 28899971; PMCID: PMC6636827.
Potency is read from the fitted curve at half-maximal effect.

| Compound | viability | Potency |
| --- | --- | --- |
| CN[C@H](CC(C)C)C(=O)N[C@H]1C(=O)N[C@@H](CC(N)=O)C(=O)N[C@@H]2C(=O)N[C@H]3C(=O)N[C@H](C(=O)N[C@H](C(=O)O)c4cc(O)cc(O)c4-c4cc3ccc4O)[C@H](O)c3ccc(c(Cl)c3)Oc3cc2cc(c3O[C@@H]2O[C@H](CO)[C@@H](O)[C@H](O)[C@@H]2O[C@H]2C[C@](C)(N)[C@H](O)[C@H](C)O2)Oc2ccc(cc2Cl)[C@H]1O | 112% | – |
| CCc1cnn2c(NCc3ccc[n+]([O-])c3)cc(N3CCCC[C@@H]3CCO)nc12 | – | 0.0264 µM (active) |
| CC(=O)O[C@H]1C[C@@H]2CC[C@H]3[C@H]4C[C@H]([N+]5(C)CCCCC5)[C@@H](OC(C)=O)[C@@]4(C)CC[C@@H]3[C@@]2(C)C[C@H]1N1CCCCC1 | 103% | – |
| CC(C)[C@H](CO)Nc1nc(Nc2cccc(Cl)c2)c2ncn(C(C)C)c2n1 | – | 23.5 µM (active) |
| Oc1cc(-c2nc(-c3ccccc3)[nH]c2-c2ccncc2)ccc1Cl | – | 14.8 µM (active) |
| O=C(O)C[C@H](O)C[C@H](O)C=Cc1c(C2CC2)nc2ccccc2c1-c1ccc(F)cc1 | – | 13.2 µM (active) |
| CC(C)NC[C@@H](C(=O)N1CCN(c2ncnc3c2[C@H](C)C[C@H]3O)CC1)c1ccc(Cl)cc1 | – | 2.09 µM (active) |
| C#Cc1cccc(Nc2ncnc3cc(OCCOC)c(OCCO)cc23)c1 | – | 23.5 µM (active) |
| O=c1[nH]c(=O)n([C@H]2C[C@@H](O)[C@@H](CO)O2)cc1C=CBr | 106% | – |
| CCc1nc(-c2cccc(C)c2)c(-c2ccnc(NC(=O)c3ccccc3)c2)s1 | – | 11.8 µM (active) |
| O=C(c1ccc(F)cc1)N1CCC[C@H](c2nc(-c3ccc(F)cc3)no2)C1 | 106% | – |
| CN(C)CCN1C(=O)c2cccc3cc(N)cc(c23)C1=O | – | 20.9 µM (active) |
| CS(=O)(=O)N1CCc2c(-c3cnc(N)nc3)nc(N3CCOCC3)nc21 | – | 0.0418 µM (active) |
| Cn1cc(-c2ccc3ncc(Cc4ccc5ncccc5c4)n3n2)cn1 | 91.3% | – |
| CCN(CC)CCNC(=O)c1c(C)[nH]c(C=C2C(=O)Nc3ccc(F)cc32)c1C | – | 4.81 µM (active) |
| COc1cc(CCc2cc(NC(=O)c3ccc(N4C[C@@H](C)N[C@@H](C)C4)cc3)n[nH]2)cc(OC)c1 | – | 18.7 µM (active) |
| CCOC(=O)C=C[C@H](C[C@@H]1CCNC1=O)NC(=O)[C@@H](CC(=O)[C@@H](NC(=O)c1cc(C)on1)C(C)C)Cc1ccc(F)cc1 | 104% | – |
| CC(=O)ON=C1C(c2c(O)[nH]c3cc(Br)ccc23)=Nc2ccccc21 | – | 10.5 µM (active) |
| NC(=O)Nc1sc(-c2ccc(F)cc2)cc1C(N)=O | – | 2.96 µM (active) |
| COc1cc([C@@H]2c3cc4c(cc3[C@H](O)[C@H]3COC(=O)[C@@H]23)OCO4)cc(OC)c1OC | – | 0.0526 µM (active) |

| Compound | viability | Potency |
| --- | --- | --- |
| CC[C@]12C=CCN3CC[C@@]4(c5cc([C@@]6(C(=O)OC)C[C@H]7C[C@@H](C(C)(F)F)CN(Cc8c6[nH]c6ccccc86)C7)c(OC)cc5N(C)[C@H]4[C@@](O)(C(=O)OC)[C@H]1OC(C)=O)[C@@H]32 | – | 0.0047 µM (active) |
| COc1cccc2c1C(=O)c1c(O)c3c(c(O)c1C2=O)C[C@@](O)(C(=O)CO)C[C@@H]3O[C@H]1C[C@H](N)[C@@H](O)[C@H](C)O1 | – | 0.469 µM (active) |
| CCOc1cc2ncc(C#N)c(Nc3ccc(OCc4ccccn4)c(Cl)c3)c2cc1NC(=O)C=CCN(C)C | – | 14.8 µM (active) |
| O=C(NC1CC1)c1cccc(-c2ccc3c(NC(=O)C4CC4)n[nH]c3c2)c1 | – | 14.8 µM (active) |
| CCOC(=O)C1=C(C)NC(=S)NC1c1cccc(O)c1 (stereo not given) | – | 0.105 µM (active) |
| Cc1noc(-c2ccc(CSCCC(=O)O)cc2)c1NC(=O)OC(C)c1ccccc1Cl (stereo not given) | 107% | – |
| CC(N[C@H]1CCCC[C@H]1NC(=O)c1ccc(Cl)cc1)c1cccc2ccccc12 (stereo not given in full) | 67.1% | – |
| COc1cccc2c1C(=O)c1c(O)c3c(c(O)c1C2=O)C[C@@](O)(C(=O)CO)C[C@@H]3O[C@H]1C[C@H](N)[C@H](OC2CCCCO2)[C@H](C)O1 (stereo not given in full) | – | 3.32 µM (active) |
| COc1cc(OC)cc(-c2ccc3ncc4ccc(=O)n(-c5ccc(N6CCNCC6)c(C(F)(F)F)c5)c4c3c2)c1 | – | 3.32 µM (active) |
| Nc1ncn([C@@H]2O[C@H](CO)[C@@H](O)[C@@H]2O)c(=O)n1 | – | 5.26 µM (active) |
| CN1[C@H]2CC(OC(=O)[C@@H](CO)c3ccccc3)C[C@H]1[C@H]1O[C@H]12 (stereo not given in full) | 103% [at 23.2 µM] | – |
| Cn1cc(-c2cnn3c(N)c(Br)c([C@H]4CCCNC4)nc23)cn1 | – | 3.32 µM (active) |
| COC(=O)[C@H](CCCN=C(N)N)NS(=O)(=O)c1ccc(C)cc1 | 106% | – |
| Nc1nc2c(c(=O)[nH]1)N(C=O)[C@H](CNc1ccc(C(=O)N[C@@H](CCC(=O)O)C(=O)O)cc1)CN2 | 116% | – |
| Cc1nc(NC(=O)N2CCC[C@@H]2C(N)=O)sc1-c1ccnc(C(C)(C)C(F)(F)F)c1 | – | 0.418 µM (active) |
| COc1ccc2c(c1OC)C(=O)OC2[C@H]1c2c(cc3c(c2OC)OCO3)CCN1C (stereo not given in full) | – | 0.0526 µM (active) |
| COc1cccc2c1C(=O)c1c(O)c3c(c(O)c1C2=O)C[C@@](O)(C(C)=O)C[C@H]3O[C@H]1C[C@H](N)[C@H](O)[C@H](C)O1 | – | 0.059 µM (active) |
| C[C@H](NC(=O)[C@@H](O)c1cc(F)cc(F)c1)C(=O)N[C@@H]1C(=O)N(C)c2ccccc2-c2ccccc21 | 97% | – |
| C[C@H](CCC(=O)O)[C@H]1CC[C@H]2[C@@H]3[C@H](O)C[C@@H]4C[C@H](O)CC[C@]4(C)[C@@H]3CC[C@]12C | 116% | – |
| O=c1[nH]c(=O)n([C@H]2C[C@@H](O)[C@@H](CO)O2)cc1F | – | 5.26 µM (active) |
